Legend:
Test in all cases: DAPPL (digital affinity profiling via proximity ligation, sequencing); 10 mM Tris-HCl pH 7.5, 50 mM NaCl, 1 mM DTT, 4% glycerol, room temperature, 30 min; GST-TFs on glutathione beads, 16-mer random dsDNA library, 0.1% formaldehyde crosslink after washing; high values mean tight binding
Conditions in all cases: protein: recombinant; tags: N-terminal GST; dsDNA, one strand shown
FEV = biological target: T1, FEV (Homo sapiens, UniProt Q99581 1-238)
T1 sequence: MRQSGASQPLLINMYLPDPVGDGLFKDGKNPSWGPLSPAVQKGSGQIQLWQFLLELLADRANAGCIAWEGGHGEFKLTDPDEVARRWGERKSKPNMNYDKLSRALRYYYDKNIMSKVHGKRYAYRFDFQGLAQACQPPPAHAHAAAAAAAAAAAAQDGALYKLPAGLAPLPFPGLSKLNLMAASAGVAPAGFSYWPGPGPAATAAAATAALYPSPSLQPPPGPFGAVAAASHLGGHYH
Procedure, shortened: (§1)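 Yeast served to express human transcription factors as GST fusions, which were then captured on glutathione beads and labelled with DNA barcodes. Pooled with a tag-only sample, they were incubated with 200 nmole of a 16-mer random double-stranded DNA library for 30 min at room temperature in Tris/NaCl/DTT/glycerol buffer, washed, crosslinked with 0.1% formaldehyde, ligated by proximity, amplified by PCR and sequenced. Dividing each hexamer's read frequency for a factor by its frequency for the tag-only sample gives the binding signal.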

ETV5 = ETV5 (Homo sapiens, UniProt P41161 1-510)
Procedure, shortened: as §1

SPIC = biological target: T2, SPIC (Homo sapiens, UniProt Q8N5J4 1-248)
T2 sequence: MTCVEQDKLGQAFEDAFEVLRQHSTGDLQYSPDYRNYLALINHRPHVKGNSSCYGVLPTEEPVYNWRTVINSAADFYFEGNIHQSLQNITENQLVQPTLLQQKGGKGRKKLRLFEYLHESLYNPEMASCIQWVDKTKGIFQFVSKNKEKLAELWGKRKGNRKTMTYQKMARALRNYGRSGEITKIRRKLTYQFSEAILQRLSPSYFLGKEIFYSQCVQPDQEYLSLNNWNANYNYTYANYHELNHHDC
Procedure, shortened: as §1

ELF4 = ELF4 (Homo sapiens, UniProt Q99607 1-663)
Procedure, shortened: as §1

ELK4 = biological target: T3, ELK4 (Homo sapiens, UniProt P28324-2 1-405)
T3 sequence: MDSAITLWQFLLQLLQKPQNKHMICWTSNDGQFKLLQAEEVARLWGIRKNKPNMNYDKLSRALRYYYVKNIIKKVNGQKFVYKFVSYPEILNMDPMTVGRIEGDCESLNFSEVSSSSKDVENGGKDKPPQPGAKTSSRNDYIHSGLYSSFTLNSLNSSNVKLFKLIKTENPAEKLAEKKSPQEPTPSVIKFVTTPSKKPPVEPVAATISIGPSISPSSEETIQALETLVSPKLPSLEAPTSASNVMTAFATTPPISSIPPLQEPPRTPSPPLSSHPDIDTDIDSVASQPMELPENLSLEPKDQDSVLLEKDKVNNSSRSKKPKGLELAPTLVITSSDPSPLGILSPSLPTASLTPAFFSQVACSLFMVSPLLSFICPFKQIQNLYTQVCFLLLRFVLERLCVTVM
Procedure, shortened: as §1

ETV2 = biological target: T4, ETV2 (Homo sapiens, UniProt O00321 1-342)
T4 sequence: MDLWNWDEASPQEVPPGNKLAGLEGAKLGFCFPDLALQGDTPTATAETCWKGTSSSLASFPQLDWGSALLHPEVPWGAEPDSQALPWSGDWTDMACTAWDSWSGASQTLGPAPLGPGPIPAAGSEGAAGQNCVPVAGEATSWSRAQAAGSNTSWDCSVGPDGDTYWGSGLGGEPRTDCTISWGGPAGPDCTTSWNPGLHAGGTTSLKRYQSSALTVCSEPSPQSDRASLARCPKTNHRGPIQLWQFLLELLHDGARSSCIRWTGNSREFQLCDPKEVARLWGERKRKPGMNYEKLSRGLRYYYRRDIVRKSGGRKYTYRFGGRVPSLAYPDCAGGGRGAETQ
Procedure, shortened: as §1

ELF3 = biological target: T5, ELF3 (Homo sapiens, UniProt P78545 1-371)
T5 sequence: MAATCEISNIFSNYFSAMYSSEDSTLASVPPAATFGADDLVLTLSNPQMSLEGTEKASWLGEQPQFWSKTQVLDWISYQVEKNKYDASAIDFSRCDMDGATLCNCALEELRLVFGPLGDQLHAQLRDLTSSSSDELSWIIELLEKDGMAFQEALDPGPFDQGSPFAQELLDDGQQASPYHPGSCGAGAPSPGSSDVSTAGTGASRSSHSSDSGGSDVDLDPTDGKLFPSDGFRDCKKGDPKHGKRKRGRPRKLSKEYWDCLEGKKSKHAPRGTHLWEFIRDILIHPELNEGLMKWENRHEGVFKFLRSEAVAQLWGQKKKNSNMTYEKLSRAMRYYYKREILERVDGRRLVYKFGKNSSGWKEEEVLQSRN
Procedure, shortened: as §1

ETV1 = ETV1 (Homo sapiens, UniProt P50549 1-477)
Procedure, shortened: as §1

Chain of ELF4 (Q99607 whole entry): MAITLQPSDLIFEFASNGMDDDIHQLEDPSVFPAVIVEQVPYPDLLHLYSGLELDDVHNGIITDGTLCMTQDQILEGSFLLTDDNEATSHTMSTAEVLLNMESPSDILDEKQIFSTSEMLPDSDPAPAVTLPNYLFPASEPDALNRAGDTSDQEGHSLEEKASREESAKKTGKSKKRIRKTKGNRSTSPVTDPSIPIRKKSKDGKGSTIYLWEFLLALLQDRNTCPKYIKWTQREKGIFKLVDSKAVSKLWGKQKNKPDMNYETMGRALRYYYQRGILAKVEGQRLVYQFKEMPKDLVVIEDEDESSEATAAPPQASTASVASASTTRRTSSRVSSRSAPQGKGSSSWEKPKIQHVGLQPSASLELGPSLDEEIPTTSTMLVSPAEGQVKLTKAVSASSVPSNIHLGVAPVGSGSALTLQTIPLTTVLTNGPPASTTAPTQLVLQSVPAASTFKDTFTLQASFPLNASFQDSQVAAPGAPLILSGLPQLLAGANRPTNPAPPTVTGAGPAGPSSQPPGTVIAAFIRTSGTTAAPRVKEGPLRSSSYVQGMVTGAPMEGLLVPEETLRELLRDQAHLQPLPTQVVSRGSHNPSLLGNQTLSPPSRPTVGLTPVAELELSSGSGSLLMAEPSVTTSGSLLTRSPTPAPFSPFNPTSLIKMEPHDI
Chain of ETV5 (P41161 whole entry): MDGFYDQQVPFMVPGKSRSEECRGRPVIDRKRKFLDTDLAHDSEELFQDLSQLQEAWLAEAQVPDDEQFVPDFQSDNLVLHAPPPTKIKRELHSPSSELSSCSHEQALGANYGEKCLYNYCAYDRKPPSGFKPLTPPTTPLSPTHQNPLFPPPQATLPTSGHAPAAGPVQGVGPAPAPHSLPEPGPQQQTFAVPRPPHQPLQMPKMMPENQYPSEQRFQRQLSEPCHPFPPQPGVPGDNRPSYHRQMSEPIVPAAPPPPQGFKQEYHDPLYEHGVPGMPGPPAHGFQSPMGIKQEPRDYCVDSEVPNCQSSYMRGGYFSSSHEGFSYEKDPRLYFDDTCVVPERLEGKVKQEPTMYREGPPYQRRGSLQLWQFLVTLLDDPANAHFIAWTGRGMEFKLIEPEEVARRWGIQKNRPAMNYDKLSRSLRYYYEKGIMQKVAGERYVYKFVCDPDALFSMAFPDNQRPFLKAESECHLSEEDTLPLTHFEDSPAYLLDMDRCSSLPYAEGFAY
Chain of ETV1 (P50549 whole entry): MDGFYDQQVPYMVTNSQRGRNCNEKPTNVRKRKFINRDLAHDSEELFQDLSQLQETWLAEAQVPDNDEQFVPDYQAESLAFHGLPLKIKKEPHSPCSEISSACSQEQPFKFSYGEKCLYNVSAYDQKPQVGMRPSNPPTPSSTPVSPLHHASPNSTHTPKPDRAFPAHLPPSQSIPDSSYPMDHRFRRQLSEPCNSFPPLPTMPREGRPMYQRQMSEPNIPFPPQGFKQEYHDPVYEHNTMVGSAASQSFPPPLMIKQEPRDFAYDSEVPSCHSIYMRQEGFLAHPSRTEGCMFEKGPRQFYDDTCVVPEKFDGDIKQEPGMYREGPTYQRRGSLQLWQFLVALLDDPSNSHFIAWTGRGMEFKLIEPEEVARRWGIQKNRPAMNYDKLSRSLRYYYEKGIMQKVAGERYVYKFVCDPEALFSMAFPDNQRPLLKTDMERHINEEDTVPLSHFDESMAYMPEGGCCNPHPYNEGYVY

Row | Sequence | binding signal (FEV) | binding signal (ETV5) | binding signal (SPIC) | binding signal (ELF4) | binding signal (ELK4) | binding signal (ETV2) | binding signal (ELF3) | binding signal (ETV1)
1 | CGGAAA | 3.21 fold enrichment (6-mer frequency, TF over GST control) | 2.32 fold enrichment (6-mer frequency, TF over GST control) | 1.94 fold enrichment (6-mer frequency, TF over GST control) | 1.84 fold enrichment (6-mer frequency, TF over GST control) | 1.55 fold enrichment (6-mer frequency, TF over GST control) | 2 fold enrichment (6-mer frequency, TF over GST control) | 2.13 fold enrichment (6-mer frequency, TF over GST control) | 2.17 fold enrichment (6-mer frequency, TF over GST control)
2 | TGACTG | 1.05 fold enrichment (6-mer frequency, TF over GST control) | 1.03 fold enrichment (6-mer frequency, TF over GST control) | 1.03 fold enrichment (6-mer frequency, TF over GST control) | 1.09 fold enrichment (6-mer frequency, TF over GST control) | 1.16 fold enrichment (6-mer frequency, TF over GST control) | 1.09 fold enrichment (6-mer frequency, TF over GST control) | 1.04 fold enrichment (6-mer frequency, TF over GST control) | 1.03 fold enrichment (6-mer frequency, TF over GST control)
3 | GCTACA | 1.22 fold enrichment (6-mer frequency, TF over GST control) | 1.18 fold enrichment (6-mer frequency, TF over GST control) | 1.33 fold enrichment (6-mer frequency, TF over GST control) | 1.18 fold enrichment (6-mer frequency, TF over GST control) | 1.24 fold enrichment (6-mer frequency, TF over GST control) | 1.17 fold enrichment (6-mer frequency, TF over GST control) | 1.27 fold enrichment (6-mer frequency, TF over GST control) | 1.13 fold enrichment (6-mer frequency, TF over GST control)
4 | AACACC | 1.15 fold enrichment (6-mer frequency, TF over GST control) | 1.04 fold enrichment (6-mer frequency, TF over GST control) | 1.02 fold enrichment (6-mer frequency, TF over GST control) | 1.14 fold enrichment (6-mer frequency, TF over GST control) | 1.13 fold enrichment (6-mer frequency, TF over GST control) | 1.15 fold enrichment (6-mer frequency, TF over GST control) | 1.09 fold enrichment (6-mer frequency, TF over GST control) | 1.13 fold enrichment (6-mer frequency, TF over GST control)
5 | GCTGAC | 1.12 fold enrichment (6-mer frequency, TF over GST control) | 1.03 fold enrichment (6-mer frequency, TF over GST control) | 1.1 fold enrichment (6-mer frequency, TF over GST control) | 1.1 fold enrichment (6-mer frequency, TF over GST control) | 1.05 fold enrichment (6-mer frequency, TF over GST control) | 1.38 fold enrichment (6-mer frequency, TF over GST control) | 1.27 fold enrichment (6-mer frequency, TF over GST control) | 1.03 fold enrichment (6-mer frequency, TF over GST control)
6 | CGACAC | 1.21 fold enrichment (6-mer frequency, TF over GST control) | 1.13 fold enrichment (6-mer frequency, TF over GST control) | 1.15 fold enrichment (6-mer frequency, TF over GST control) | 1.21 fold enrichment (6-mer frequency, TF over GST control) | 1.14 fold enrichment (6-mer frequency, TF over GST control) | 1.15 fold enrichment (6-mer frequency, TF over GST control) | 1.04 fold enrichment (6-mer frequency, TF over GST control) | 1.16 fold enrichment (6-mer frequency, TF over GST control)
7 | ACACAT | 1.29 fold enrichment (6-mer frequency, TF over GST control) | 1.19 fold enrichment (6-mer frequency, TF over GST control) | 1.17 fold enrichment (6-mer frequency, TF over GST control) | 1.23 fold enrichment (6-mer frequency, TF over GST control) | 1.33 fold enrichment (6-mer frequency, TF over GST control) | 1.35 fold enrichment (6-mer frequency, TF over GST control) | 1.28 fold enrichment (6-mer frequency, TF over GST control) | 1.23 fold enrichment (6-mer frequency, TF over GST control)
8 | GTACAA | 1.11 fold enrichment (6-mer frequency, TF over GST control) | 1.08 fold enrichment (6-mer frequency, TF over GST control) | 1.12 fold enrichment (6-mer frequency, TF over GST control) | 1.09 fold enrichment (6-mer frequency, TF over GST control) | 1.18 fold enrichment (6-mer frequency, TF over GST control) | 1.19 fold enrichment (6-mer frequency, TF over GST control) | 1.08 fold enrichment (6-mer frequency, TF over GST control) | 1.09 fold enrichment (6-mer frequency, TF over GST control)
9 | CGCACT | 1.32 fold enrichment (6-mer frequency, TF over GST control) | 1.28 fold enrichment (6-mer frequency, TF over GST control) | 1.04 fold enrichment (6-mer frequency, TF over GST control) | 1.29 fold enrichment (6-mer frequency, TF over GST control) | 1.1 fold enrichment (6-mer frequency, TF over GST control) | 1.29 fold enrichment (6-mer frequency, TF over GST control) | 1.26 fold enrichment (6-mer frequency, TF over GST control) | 1.23 fold enrichment (6-mer frequency, TF over GST control)
10 | TGTGAC | 1.14 fold enrichment (6-mer frequency, TF over GST control) | 1.15 fold enrichment (6-mer frequency, TF over GST control) | 1.14 fold enrichment (6-mer frequency, TF over GST control) | 1.19 fold enrichment (6-mer frequency, TF over GST control) | 1.2 fold enrichment (6-mer frequency, TF over GST control) | 1.09 fold enrichment (6-mer frequency, TF over GST control) | 1.16 fold enrichment (6-mer frequency, TF over GST control) | 1.04 fold enrichment (6-mer frequency, TF over GST control)
11 | GCGCCT | 1.13 fold enrichment (6-mer frequency, TF over GST control) | 1.07 fold enrichment (6-mer frequency, TF over GST control) | 1 fold enrichment (6-mer frequency, TF over GST control) | 1.07 fold enrichment (6-mer frequency, TF over GST control) | 1.28 fold enrichment (6-mer frequency, TF over GST control) | 1.13 fold enrichment (6-mer frequency, TF over GST control) | 1.11 fold enrichment (6-mer frequency, TF over GST control) | 1.17 fold enrichment (6-mer frequency, TF over GST control)
12 | CACCCG | 1.16 fold enrichment (6-mer frequency, TF over GST control) | 1.21 fold enrichment (6-mer frequency, TF over GST control) | 1.17 fold enrichment (6-mer frequency, TF over GST control) | 1.18 fold enrichment (6-mer frequency, TF over GST control) | 1.29 fold enrichment (6-mer frequency, TF over GST control) | 1.2 fold enrichment (6-mer frequency, TF over GST control) | 1.16 fold enrichment (6-mer frequency, TF over GST control) | 1.14 fold enrichment (6-mer frequency, TF over GST control)
13 | CTGGTC | 1.11 fold enrichment (6-mer frequency, TF over GST control) | 1.22 fold enrichment (6-mer frequency, TF over GST control) | 1.2 fold enrichment (6-mer frequency, TF over GST control) | 1.16 fold enrichment (6-mer frequency, TF over GST control) | 1.19 fold enrichment (6-mer frequency, TF over GST control) | 1.27 fold enrichment (6-mer frequency, TF over GST control) | 1.05 fold enrichment (6-mer frequency, TF over GST control) | 1.07 fold enrichment (6-mer frequency, TF over GST control)
14 | TGCATC | 1.33 fold enrichment (6-mer frequency, TF over GST control) | 1.39 fold enrichment (6-mer frequency, TF over GST control) | 1.46 fold enrichment (6-mer frequency, TF over GST control) | 1.31 fold enrichment (6-mer frequency, TF over GST control) | 1.22 fold enrichment (6-mer frequency, TF over GST control) | 1.33 fold enrichment (6-mer frequency, TF over GST control) | 1.3 fold enrichment (6-mer frequency, TF over GST control) | 1.4 fold enrichment (6-mer frequency, TF over GST control)
15 | GCACCC | 1.12 fold enrichment (6-mer frequency, TF over GST control) | 1.11 fold enrichment (6-mer frequency, TF over GST control) | 1.3 fold enrichment (6-mer frequency, TF over GST control) | 1.22 fold enrichment (6-mer frequency, TF over GST control) | 1.33 fold enrichment (6-mer frequency, TF over GST control) | 1.28 fold enrichment (6-mer frequency, TF over GST control) | 1.25 fold enrichment (6-mer frequency, TF over GST control) | 1.15 fold enrichment (6-mer frequency, TF over GST control)
16 | CCCCGG | 1.38 fold enrichment (6-mer frequency, TF over GST control) | 1.27 fold enrichment (6-mer frequency, TF over GST control) | 1.07 fold enrichment (6-mer frequency, TF over GST control) | 1.2 fold enrichment (6-mer frequency, TF over GST control) | 1.31 fold enrichment (6-mer frequency, TF over GST control) | 1.24 fold enrichment (6-mer frequency, TF over GST control) | 1.09 fold enrichment (6-mer frequency, TF over GST control) | 1.29 fold enrichment (6-mer frequency, TF over GST control)
17 | CTGCGT | 1.07 fold enrichment (6-mer frequency, TF over GST control) | 1.09 fold enrichment (6-mer frequency, TF over GST control) | 1.31 fold enrichment (6-mer frequency, TF over GST control) | 1.09 fold enrichment (6-mer frequency, TF over GST control) | 1.3 fold enrichment (6-mer frequency, TF over GST control) | 1.09 fold enrichment (6-mer frequency, TF over GST control) | 1.07 fold enrichment (6-mer frequency, TF over GST control) | 1.11 fold enrichment (6-mer frequency, TF over GST control)
18 | CGTCCG | 1.48 fold enrichment (6-mer frequency, TF over GST control) | 1.23 fold enrichment (6-mer frequency, TF over GST control) | 1.37 fold enrichment (6-mer frequency, TF over GST control) | 1.26 fold enrichment (6-mer frequency, TF over GST control) | 1.17 fold enrichment (6-mer frequency, TF over GST control) | 1.16 fold enrichment (6-mer frequency, TF over GST control) | 1.26 fold enrichment (6-mer frequency, TF over GST control) | 1.38 fold enrichment (6-mer frequency, TF over GST control)

Reference: publication PMC7862700, “An all-to-all approach to the identification of sequence-specific readers for epigenetic DNA modifications on cytosine”
